Compound activity: PubChem BioAssay, National Center for Advancing Translational Sciences (NCATS)
A selection: hits, their analogues and other compounds. The true share with any hit is near 21%.
IL1B secr inh: inflammasome signaling inhibition, IL-1 beta readout. AID 743279. activity change, % at 57.5 µM. THP-1 LPS/ATP IL-1B secretion, AlphaLISA, 16 h; hits give low values. 360,000 compounds, 4.7% hits; in the data active = activity change below about -50%; inconclusive = mostly about -30% to -49%; note: % is set by controls: 0 for no effect and ±100 for the full control effect
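Secreted IL-1B measured by AlphaLISA bead assay after 16 h compound exposure of THP-1 cells; compounds (final up to 57.5 uM) added 1 h before LPS (250 ng/mL) and ATP (1.25 mM) stimulation; lower signal means less secretion.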
DRD3 antagonist: blocks the human D3 dopamine receptor. 360,000 compounds, 2.5% hits. P35462. D3R cells, DiscoveRx beta-arrestin luminescence, antagonist mode; hits give low values. max response, negative = inhibition, %; in the data active = max response below about -50%; inconclusive = no clear call, values can overlap the other calls; note: % is set by controls: 0 for no effect and ±100 for the full control effect
Target sequence (P35462 whole entry, looked up): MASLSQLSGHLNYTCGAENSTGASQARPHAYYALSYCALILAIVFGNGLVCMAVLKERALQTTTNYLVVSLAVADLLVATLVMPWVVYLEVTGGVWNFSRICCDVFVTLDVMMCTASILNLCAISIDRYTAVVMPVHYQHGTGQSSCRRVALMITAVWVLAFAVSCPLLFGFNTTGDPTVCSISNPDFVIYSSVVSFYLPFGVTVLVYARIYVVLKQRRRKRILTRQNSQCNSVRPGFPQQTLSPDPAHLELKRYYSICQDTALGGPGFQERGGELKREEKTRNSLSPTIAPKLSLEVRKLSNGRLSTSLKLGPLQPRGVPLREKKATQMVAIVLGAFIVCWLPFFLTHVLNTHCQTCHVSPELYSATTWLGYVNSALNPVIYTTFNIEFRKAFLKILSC
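Cells expressing the human receptor were seeded at 1500 cells/well, incubated overnight at 37 degrees C in 5% CO2, then exposed to library compounds with dopamine controls for 90 minutes at 37 degrees C before luminescent detection.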
DT40 TDP1 CPT: growth inhibition of DT40 Tdp1-/-;hTDP1 cells with camptothecin (screen for TDP1 inhibitors) | chicken DT40 Tdp1-/-;hTDP1 cells + 20 nM CPT, ATP luminescence, 48 h | Potency, µM (top dose mostly 46.2 µM), for inactives: at the top dose activity change, negative = growth inhibition, most hits filed as inhibitors | 420,000 compounds, 12% hits | AID 686979; note: potency is the fitted concentration of half-maximal effect; % is set by controls: 0 for no effect and ±100 for the full control effect; nearly all actives have a fitted effect of over 55% in size
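Chicken DT40 Tdp1-/- cells stably complemented with human TDP1 were seeded at 400 cells/well in medium containing 20 nM camptothecin, exposed to pin-transferred compounds, and grown at 37 °C for at least 48 hr. Viability was read as ATP luminescence.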
ClpP mod: qHTS Assay for Activators of ClpP; ATP-dependent Clp protease proteolytic subunit (Bacillus subtilis (strain 168)), P80244; purified B. subtilis ClpP, FRET peptide cleavage, 20 min; Potency, µM (titrated, usually from 57.5 µM), for inactives: at the top dose activity change, negative = active; 340,000 compounds, 1.9% hits; active = well fitted falling curve with a large enough effect; inconclusive = small, poorly fitted or top-dose-only effect; inactive = no such curve, though single readings can be large or run the other way; note: potency is the fitted concentration of half-maximal effect; the source files actives as falling curves though it sought activators and does not explain the sign; nearly all actives have a fitted effect of over 65% in size
Target sequence (P80244 whole entry, looked up): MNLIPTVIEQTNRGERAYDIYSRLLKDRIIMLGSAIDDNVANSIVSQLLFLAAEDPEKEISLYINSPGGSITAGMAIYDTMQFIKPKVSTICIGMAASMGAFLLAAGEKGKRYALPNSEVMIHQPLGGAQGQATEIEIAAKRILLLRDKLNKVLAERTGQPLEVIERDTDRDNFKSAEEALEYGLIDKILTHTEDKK
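ClpP 10 microg/mL final, pH 8 Tris/KCl buffer with BSA, glycerol, Tween-20; compound pinned in; FRET-FV substrate; RT 20 min; Ex320/Em430; ΔFRET vs ADEP 5.8 microM, DMSO, no enzyme.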
DRD3 agonist: activates the human D3 dopamine receptor; 410,000 compounds, 0.58% hits; max activation, %; AID 652048; P35462; D3R DiscoveRx beta-arrestin cells, luminescence, 90 min; in the data active = max activation above about 30%; note: 0% is about no effect
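Agonist-mode cell screen: cells plated at 1500/well and incubated overnight at 37 °C, then exposed to library compounds for 90 min at 37 °C. Detection reagent was added for 30–60 min at room temperature, and luminescence was read.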
DT40 TDP1 no CPT: qHTS for Inhibitors of human tyrosyl-DNA phosphodiesterase 1 (TDP1): qHTS in cells in absence of CPT. DT40 Tdp1-/- hTDP1 cells, no CPT, ATP luminescence, 48 h. Potency, µM (highest dose often 46.2 µM), without a hit: at the top dose activity change, negative = growth inhibition, most hits filed as inhibitors. 420,000 compounds, 15% hits. AID 686978, 2013; note: potency is the fitted concentration of half-maximal effect; % is set by controls: 0 for no effect and ±100 for the full control effect; nearly all actives have a fitted effect of over 55% in size
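Growth of hTDP1-complemented DT40 Tdp1-knockout cells is measured by ATP luminescence after at least 48 hr compound exposure at 37 °C, with DMSO substituting for the 20 nM CPT used in the parallel screen.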
The depositor's hits bear a star. Unless noted, calls come from the whole dose curve; as a rule, active = well fitted inhibition curve with a large enough effect; inconclusive = small, poorly fitted or top-dose-only effect; inactive = flat fitted curve, though single readings scatter.

How did CCCN(C)C1CN(Cc2cn(Cc3cccc(C(F)(F)F)c3)nn2)S(=O)(=O)C1 (stereo not given) do in these assays?
IL1B secr inh: 2.8; DRD3 antagonist: -24.9; DT40 TDP1 CPT: -11.8%; ClpP mod: -1.7%; DRD3 agonist: -0.5; DT40 TDP1 no CPT: -12.6%

How did COc1ccc(OC)c(S(=O)(=O)Nc2cc(C)on2)c1 do in these assays?
IL1B secr inh: 25.7; DRD3 antagonist: 25.7; DT40 TDP1 CPT: -2.8%; ClpP mod: -0.9%; DRD3 agonist: 14.0; DT40 TDP1 no CPT: 31.7%

What do the screens show for `Cc1ccc(C(=O)NCC(c2ccco2)S(=O)(=O)c2ccc(Cl)cc2)cc1C` (stereo not given)?
DT40 TDP1 CPT: 16.4µM*; ClpP mod: -3.5%; DRD3 agonist: 8.1; DT40 TDP1 no CPT: 20.6µM*

What do the screens show for `O=C(O)c1cccc(N2C(=O)/C(=C/c3ccc([N+](=O)[O-])cc3)C=C2c2ccccc2)c1`?
IL1B secr inh: -2.1; DRD3 antagonist: -10.4; DT40 TDP1 CPT: inconclusive; ClpP mod: 1.3%; DRD3 agonist: 3.9; DT40 TDP1 no CPT: inconclusive

How did COc1ccc(C(=O)Nc2ccc(C(=O)N3CCCCC3)cc2)cc1OC do in these assays?
IL1B secr inh: -2.6; DRD3 antagonist: -3.1; DT40 TDP1 CPT: -25.5%; DRD3 agonist: 4.4; DT40 TDP1 no CPT: -15.6%

Results for COC1=C(C)C(=O)C2=C(C1=O)C1C3CC4=C(C(=O)C(OC)=C(C)C4=O)C(CNC(=O)C(C)=O)N3C(C#N)C(C2)N1C (stereo not given) ?
IL1B secr inh: -98.5*; DRD3 antagonist: -56.8*; DT40 TDP1 CPT: 0.0411µM*; ClpP mod: -1.7%; DRD3 agonist: -20.5; DT40 TDP1 no CPT: 0.0259µM*

Results for Cc1ccc2cc(CN(C(=O)c3ccco3)c3ccccc3)c(=O)[nH]c2c1 ?
IL1B secr inh: -19.1; DRD3 antagonist: -17.0; DT40 TDP1 CPT: inconclusive; ClpP mod: -9.3%; DRD3 agonist: -11.3; DT40 TDP1 no CPT: -52.2%

How did COc1ccc(NC(=O)CSc2nnc(C3CCCCC3)n2N)cc1OC do in these assays?
IL1B secr inh: 1.8; DRD3 antagonist: -1.5; DT40 TDP1 CPT: -3.7%; ClpP mod: 0.0%; DRD3 agonist: 0.7; DT40 TDP1 no CPT: -8.5%

Results for COCCCNC(=O)c1ccc(Cn2c(=O)c3ccccc3n(CC(=O)Nc3c(C)cccc3C)c2=O)cc1 ?
DT40 TDP1 CPT: inconclusive; ClpP mod: -2.7%; DRD3 agonist: -10.2; DT40 TDP1 no CPT: -6.5%

Results for CCOC(=O)N/N=C\c1ccc([N+](=O)[O-])s1 ?
IL1B secr inh: -0.9; DRD3 antagonist: 0.0; DT40 TDP1 CPT: 16.4µM*; DRD3 agonist: -3.1; DT40 TDP1 no CPT: 23.1µM*

What do the screens show for `CC(=O)OC1CCC2(C)C3CC(=O)C4(C)C(CC5OC6(CCC(C)CO6)C(C)C54)C3CC[C@H]2C1` (stereo not given in full)?
DT40 TDP1 CPT: 2.6%; DT40 TDP1 no CPT: 0.1%

How did CSc1nsc(SCC(=O)Nc2ccc(NC(C)=O)cc2)n1 do in these assays?
IL1B secr inh: 33.9; DRD3 antagonist: -14.0; DT40 TDP1 CPT: 9.4%; DRD3 agonist: 2.3; DT40 TDP1 no CPT: -3.8%

How did O=C(O)C1Nc2ccc(Br)cc2C2C=CCC12 (stereo not given) do in these assays?
IL1B secr inh: 14.4; DRD3 antagonist: -2.8; DT40 TDP1 CPT: -11.9%; ClpP mod: -0.4%; DRD3 agonist: 18.7; DT40 TDP1 no CPT: -11.7%

Results for CC(C)Cn1c(N)c(C(=O)COC(=O)[C@H](C)NC(=O)c2ccccc2Cl)c(=O)n(C)c1=O ?
IL1B secr inh: 7.0; DRD3 antagonist: 8.9; DT40 TDP1 CPT: inconclusive; ClpP mod: 0.3%; DRD3 agonist: 2.4; DT40 TDP1 no CPT: -28.8%

How did CCOc1ccc(N(C(C)C(=O)N2CCCC2)S(C)(=O)=O)cc1 (stereo not given) do in these assays?
IL1B secr inh: 3.9; DRD3 antagonist: -0.3; DT40 TDP1 CPT: inconclusive; ClpP mod: 0.4%; DRD3 agonist: -0.5; DT40 TDP1 no CPT: 14.6µM*

How did CC(C)n1cc(NC(=O)c2cc(-c3ccccc3)on2)cn1 do in these assays?
IL1B secr inh: 17.6; DRD3 antagonist: 0.2; DT40 TDP1 CPT: 5.17µM*; ClpP mod: 0.3%; DRD3 agonist: -2.2; DT40 TDP1 no CPT: 3.66µM*

Results for COc1ccccc1N(Cc1cc(=O)[nH]c2ccccc12)C(=O)c1cccc([N+](=O)[O-])c1 ?
IL1B secr inh: -17.9; DRD3 antagonist: 8.2; DT40 TDP1 CPT: 20.6µM*; ClpP mod: -0.8%; DRD3 agonist: -8.1; DT40 TDP1 no CPT: inconclusive

How did O=C(Nc1nc2ccccc2n1CCOc1ccccc1Cl)c1ccccc1 do in these assays?
DT40 TDP1 CPT: inconclusive; ClpP mod: -4.4%; DRD3 agonist: -3.5; DT40 TDP1 no CPT: inconclusive

How did COc1cc(C(=O)Nc2cccc3cccnc23)cc(OC)c1OC do in these assays?
IL1B secr inh: -19.6; DRD3 antagonist: 0.6; DT40 TDP1 CPT: inconclusive; ClpP mod: -17.9%; DRD3 agonist: 0.1; DT40 TDP1 no CPT: 25.9µM*

Results for COc1ccc2cc(C)c3nnc(SCC(=O)Nc4nc(-c5ccc(F)cc5)cs4)n3c2c1 ?
IL1B secr inh: 7.5; DRD3 antagonist: -6.1; DT40 TDP1 CPT: 20.6µM*; ClpP mod: -2.2%; DRD3 agonist: 1.6; DT40 TDP1 no CPT: 23.1µM*

Results for COc1ccc(C(=O)NCc2nnc(SCC(=O)NO)n2Cc2ccccc2)cc1 ?
IL1B secr inh: inconclusive; DRD3 antagonist: -2.6; DT40 TDP1 CPT: 18.4µM*; ClpP mod: -1.2%; DRD3 agonist: 0.2; DT40 TDP1 no CPT: inconclusive

Results for COc1ccc(C(CCNCc2ccccc2)c2ccc(F)cc2)cc1 (stereo not given) ?
IL1B secr inh: -5.6; DRD3 antagonist: -15.0; DT40 TDP1 CPT: inconclusive; ClpP mod: -0.4%; DRD3 agonist: -8.7; DT40 TDP1 no CPT: inconclusive

What do the screens show for `Cc1cc(C)cc(NC(=O)N2CCN(C(=O)c3nsc4ccccc34)CC2)c1`?
DT40 TDP1 CPT: inconclusive; ClpP mod: 0.7%; DRD3 agonist: 4.3; DT40 TDP1 no CPT: inconclusive

How did Cc1cccc(N2C(N)=NC(N)=NC23CCCCC3)c1 do in these assays?
IL1B secr inh: 14.7; DRD3 antagonist: -6.1; DT40 TDP1 CPT: 16.4µM*; ClpP mod: -1.9%; DRD3 agonist: 3.9; DT40 TDP1 no CPT: 11.6µM*

How did Cc1c(C)c2ccc(OCC(=O)Nc3cccnc3)c(C)c2oc1=O do in these assays?
IL1B secr inh: 9.4; DRD3 antagonist: 0.5; DT40 TDP1 CPT: inconclusive; ClpP mod: 4.6%; DRD3 agonist: -7.7; DT40 TDP1 no CPT: 18.4µM*

Results for O=C(COc1nnc2ccccn12)N1CCN(S(=O)(=O)c2ccccc2)CC1 ?
IL1B secr inh: 10.0; DRD3 antagonist: 14.9; DT40 TDP1 CPT: 9.3%; ClpP mod: 31.6µM*; DRD3 agonist: 0.5; DT40 TDP1 no CPT: -22.4%
